Here are results for 1 compound from PubChem BioAssay AID2078 (The Scripps Research Institute Molecular Screening Center, 2009).

The nature of this assay: STAT3 inhibitors, late-stage profile, late-stage follow-up, cell-based, STAT1 panel, qPCR, cytotoxicity (AID 2078). The following applies: STAT3/STAT1 inhibition panel, cell reporter assay, Quantitative PCR; qPCR mRNA fold change, at 10 µM, stronger effect = lower value. In general terms: Quantitative PCR measures a nucleic acid by following its amplification.

The source made the active and inactive calls. How the calls were made is not given here.

As for `c1ccc(CC2CCN(c3ncnc4sccc34)CC2)cc1`, the fold change stood at 0.68 and the outcome is “active; probe”.
